Records with an inconclusive call do not appear. Active and inactive are the calls of the source.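 How the source made its calls, unless noted: active means GFP response above 150% of the DMSO level; inconclusive means fewer than 70 events counted for a yeast strain; inactive means the rest.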

The nature of assay [1]: hit retest on RPL19A-GFP reporter strain – cell-based, S. cerevisiae, flow cytometry, cherry picks, mother/daughter gates, confirmation (AID 2270;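 active means GFP response below 50% of the DMSO control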). The settings on record: 3 h, at 10 µM, stronger effect = lower value, 100 = same GFP as DMSO wells. (In flow cytometry, cells or beads pass a laser one at a time.)
Assay [2] in a line: yeast TOR pathway reporter LAP4-GFP change – cell-based, cherry picks, flow cytometry, mother/daughter gates, confirmation (AID 2271;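 active means GFP response above 150% of the DMSO control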;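 further: ratio of sample to DMSO plate mean so 100% equals DMSO level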). The settings on record: S. cerevisiae LAP4-GFP strain, 3 h, at 10 µM, stronger effect = higher value.
Assay [3] is described as follows: TOR pathway reporter MEP2-GFP, retest of hits – S. cerevisiae, flow cytometry GFP, cherry picks, confirmation (AID 2272;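 active means GFP response above 150% of the DMSO control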;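 further: ratio of well signal to plate DMSO mean so 100% equals DMSO level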). The settings on record: S. cerevisiae MEP2-GFP strain, 3 h, at 10 µM, stronger effect = higher value.
Assay [4] in a line: yeast AGP1-GFP fluorescence change, single-dose – cell-based, flow cytometry, S. cerevisiae, cherry picks, confirmation (AID 2273).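 Further: median GFP channel fluorescence over the whole cell population gate.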 The following applies: S. cerevisiae AGP1-GFP strain, 3 h, at 10 µM.
Assay [5] in a line: TOR pathway CIT2 reporter hit retest – S. cerevisiae, GFP fusion, cherry picks, mother/daughter gates, confirmation (AID 2274). The following applies: S. cerevisiae CIT2-GFP strain, flow cytometry, 3 h, at 10 µM, stronger effect = higher value.
A short description of assay [6]: rapamycin-like changes in RPL19A-GFP expression – cell-based, S. cerevisiae, multiplex flow cytometry, primary screen (AID 1862; in the data active means percent of DMSO control GFP below about 86%;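 further: lower values mimic rapamycin by blocking the RPL19A rise seen in DMSO cells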). The settings on record: S. cerevisiae RPL19A-GFP strain, flow cytometry fluorescence, 3 h; at 10 µM; stronger effect = lower value.
Assay [7] is described as follows: TOR pathway GLN3 branch reporter MEP2-GFP changes – S. cerevisiae, multiplex flow cytometry, primary screen (AID 1867;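 active means GFP response, as percent of the DMSO control, above the screen-wide mean plus 3 SD, about 139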;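 further: median GFP channel fluorescence of barcode-gated MEP2-GFP cells measured by flow cytometry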). The following applies: S. cerevisiae MEP2-GFP strain, 3 h, at 10 µM, stronger effect = higher value.
Assay [8] is described as follows: TOR pathway RTG branch CIT2 reporter changes – S. cerevisiae, GFP fusion, multiplex flow cytometry, primary screen (AID 1870;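 active means percent response above a set limit, the screen-wide mean plus 3 SD, cut at about 130% in these data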;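 further: barcoded CIT2-GFP strain pooled with four other GFP strains with rapamycin as positive control; median GFP fluorescence per well over plate mean of DMSO wells so 100% = DMSO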). The following applies: S. cerevisiae CIT2-GFP expression, 3 h, at 10 µM, stronger effect = higher value.
Assay [9] is described as follows: TOR pathway LAP4-GFP level changes – S. cerevisiae, multiplex flow cytometry, primary screen (AID 1873;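 active means GFP signal, as percent of the solvent control, above the screen mean plus 3 SD, about 149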). The following applies: S. cerevisiae LAP4-GFP expression, 3 h, at 10 µM, stronger effect = higher value.
Assay [10] can be described thus: reduced mouse 2C T cell binding to pMHC/ICAM-1 vesicles – MLPCN validation set, flow cytometry, LFA-1/ICAM-1 modulator project, pilot screen (AID 2523;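 active means response below a set limit, under 55% cells CD8-positive and vesicle-bound, and CD8 cells' 90th-percentile brightness under 279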;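 on vesicle binding response: mean PE anti-B7-1 fluorescence of CD8+ cells relative to row control; 100% = QL9-loaded vesicles with DMSO vehicle in the same plate row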). The following applies: 2C mouse CD8+ T cells, at 7 µM, stronger effect = lower value; double positive events: measured here: CD8+/vesicle+ event percentage.
For assay [11], the target named is Integrin beta-1 (Homo sapiens) + Integrin alpha-4 (Homo sapiens) (UniProt P13612+P05556). Kind of assay: alpha4beta1 integrin LIBS antibody binding reduction – U937 cells, HUTS-21 mAb, flow cytometry, validation set, VLA-4 allosteric modulator project, pilot screen (AID 2674;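 active means inhibition above 50%, about 3 SD of the validation set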;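 further: antibody binding induced by the VLA-4 ligand LDV present at three times its Kd; 0% = LDV ligand with antibody and no compound and 100% = antibody without LDV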). The following applies: HUTS-21 LIBS mAb binding, at 6.7 µM, stronger effect = higher value.
Assay [12] can be described thus: calorie-restriction mimetic ROS inhibitors, yeast – validation compound set, pilot screen (AID 2706;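 active means superoxide response below 65% of plate, a cut near 3 SD across the whole screen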;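 further: yeast exposed to compound for one week at 30 degrees C before staining; 100% = mean of all compound wells on the same plate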). The settings on record: S. cerevisiae aging, superoxide DHE fluorescence; at 10 µM; stronger effect = lower value.
Assay [13] has as its target Beta-adrenergic receptor kinase 1 (Homo sapiens) (UniProt P25098). Kind of assay: GRK2 binders displacing RNA aptamer, biochemical, validation, human GRK2, bead flow cytometry (AID 488806;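 active means aptamer binding inhibition above 30%, about 3 SD of noise from non-fluorescent compounds; inactive means inhibition at or below 30%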). The settings on record: bead-bound GRK2, FAM-aptamer displacement, at 10 µM, stronger effect = higher value.
In assay [14] the target is Beta-2 adrenergic receptor (Homo sapiens) (UniProt P07550). In words: agonist-induced loss of surface beta2AR – cell-based, FAP fluorogen, flow cytometry, validation set, pilot screen (AID 504459;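 active means percent response above 42, roughly 3 SD of non-fluorescent test compounds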;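 further: agonist-driven loss of surface beta2AR via internalization measured by FAP dye flow cytometry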). The settings on record: Am2.2-beta2AR cells, at 10 µM, stronger effect = higher value.
In assay [15] the target is AP-2 complex subunit beta (Homo sapiens) (UniProt P63010). Kind of assay: beta-arrestin/AP2 interaction blockers – biochemical, validation set, GST-AP2 beads, flow cytometry, pilot screen (AID 504541;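 active means inhibition above 54%, about 3 SD of non-fluorescent compounds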;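 further: AP2 carries R879A mutation and is captured from E. coli lysate; bead-bound FITC arrestin peptide fluorescence measuring arrestin peptide binding to AP2; 0% = DMSO wells and 100% = excess unlabeled arrestin peptide control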). The settings on record: FITC arrestin peptide, at 10 µM, stronger effect = higher value.
The nature of assay [16]: cytosolic pH regulators acting via V-ATPase – S. cerevisiae, pHLuorin, HTS validation (AID 504600; in the data active means response above about 15%;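 further: plate controls were DMSO for no effect and reference compound for full effect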). The following applies: V-ATPase proton transport, at 10 µM, stronger effect = higher value.
Assay [17] relates to anti-desmoglein-3 scFv antibody binding to human DSG3. Kind of assay: blockers of pathogenic pemphigus antibody–desmoglein-3 binding – biochemical, validation compound set, bead-based, flow cytometry, pilot screen (AID 588368;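 active means binding below the plate cutoff, the plate median minus 3 SD, with a reading above zero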;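 further: signal is the median channel fluorescence of bead-bound GFP antibody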). The following applies: Protein G beads, DSG3-Fc, scFv-GFP binding, at 10 µM, stronger effect = lower value.
Assay [18] concerns Botulinum neurotoxin type F light chain protease (Clostridium botulinum). In words: Clostridium botulinum type F light chain protease inhibitors, microsphere substrate cleavage, validation (AID 588459; call rule not given here). The settings on record: multiplex microsphere protease substrate cleavage assay, flow cytometry; at 10 µM; stronger effect = higher value.
The target in assay [19] is Botulinum neurotoxin type A (Clostridium botulinum) (UniProt P0DPI0). In words: BoNT/A light chain protease inhibitors, biochemical, multiplex microsphere flow cytometry, validation set (AID 588460; call rule not given here). The following applies: at 10 µM, stronger effect = higher value.
Assay [20] has as its target Lethal factor (Bacillus anthracis) (UniProt P15917). Kind of assay: Bacillus anthracis lethal factor inhibition, microsphere flow cytometry protease assay, validation at 10 µM (AID 588461; call rule not given here). The following applies: multiplex microsphere protease cleavage assay, stronger effect = higher value.
The nature of assay [21]: Nile Red efflux blockade in pump-expressing yeast – validation compound set, multiplex, phenotypic, pilot screen (AID 588506;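 active means efflux inhibition above 0.42, the validation set average plus 4 SD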;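 further: Nile Red retained in cells so higher fluorescence means more efflux inhibition; 0 = negative control wells and 1 = enniatin B 25 µM full block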). The following applies: S. cerevisiae pump-expressing triplex, Nile Red efflux flow cytometry; at 10 µM; stronger effect = higher value.
In assay [22] the target is ATP-binding cassette sub-family B member 6 (Homo sapiens) (UniProt Q9NP58). Kind of assay: blockers of ABCB6-driven porphyrin uptake – K562-ABCB6 cells, flow cytometry, validation set, pilot screen (AID 588550;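 active means inhibition above the screen-wide mean plus 3 SD, about 51%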;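 further: 0% = DMSO wells and 100% = benzethonium chloride 70 µM positive control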). The following applies: K562-ABCB6 porphyrin accumulation, 1 h, at 10 µM, stronger effect = higher value.
A short description of assay [23]: AML differentiation inducers, ER-HoxA9 marrow cells – cell-based, GFP/MAC1 double positive, flow cytometry, validation set, primary screen (AID 588685;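 active means differentiation response of at least 50%, scaled between solvent and reference control, from cells with both markers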;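 further: compound exposure lasts four days before antibody staining and flow analysis; 0% = DMSO wells and 100% = 5 µM fulvestrant positive control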). The following applies: stronger effect = higher value.
Where [24] appears, read: measured here: daughter cell gate.
Setting [25] is: measured here: mother cell gate.
[26] abbreviates: measured here: daughter cell gate response.
Setting [27] is: measured here: mother cell gate response.

`C#CCOc1cc(C2C3=C(COC3=O)Nc3cc4c(cc32)OCO4)ccc1OC` (configuration not stated): the GFP response vs DMSO in [1] was 102% (inactive); in assay [1] (setting [24]), 100%; in assay [1] (setting [25]), 103%; in [3], 117% (inactive). In addition, the GFP response relative to DMSO in assay [2] was 113% (inactive); in assay [2] (setting [26]) it was 106%; in assay [2] (setting [27]) it was 114%. The GFP response, % of DMSO in assay [4] is 103% (inactive); in assay [5], 107% (inactive); in [5] (setting [24]), 103%; in assay [5] (setting [25]), 107%.

With `CCN(CC)c1ccc(C=C2C(=O)NC(=S)NC2=O)cc1`, the GFP response vs DMSO was 94.7% (inactive) in assay [1], 90.2% in assay [1] (setting [24]), 90% in assay [1] (setting [25]) and 95.2% (inactive) in assay [3]. Further, the GFP response relative to DMSO in assay [2] was 128% (inactive); in assay [2] (setting [26]), 116%; in assay [2] (setting [27]), 131%. The GFP response, % of DMSO in [4] is 100% (inactive); in assay [5], 94.4% (inactive); in assay [5] (setting [24]), 95.8%; in assay [5] (setting [25]), 84.8%.

For the molecule `CC(C)[C@@]1(NC(=O)[C@@H]2C[C@@H]3c4cccc5[nH]cc(c45)C[C@H]3N(C)C2)O[C@@]2(O)[C@@H]3CCCN3C(=O)[C@H](Cc3ccccc3)N2C1=O`, in [6], the percent of DMSO control GFP was 88.4% (inactive). Also, the figures for the GFP response vs DMSO in assay [7] and in assay [9] were 132% (inactive) and 84.2% (inactive), respectively. Moreover, the percent response of DMSO control in [8] was 112% (inactive). The molecule further returned a double positive events in assay [10] of 74.1%. In addition, the vesicle binding response in assay [10] was 240% (inactive). The inhibition (usually the relative decrease from the control value, in per cent) was -14.9% (inactive) in [11]; 0.81% (inactive) in assay [15]; -9.2% (inactive) in assay [18]; -1.6% (inactive) in [19]; -32% (inactive) in assay [20]; 9% (inactive) in assay [22]. Further, the superoxide response (% of plate) in assay [12] is 98.1% (inactive). Also, the aptamer binding inhibition in [13] was -3% (inactive). For the same molecule, the response in assay [14] is -14.6% (inactive); in [16], 1.06% (inactive). The binding (% of control) in assay [17] was 114% (inactive). Besides, the efflux inhibition (fraction of control) in assay [21] was 0.37 (inactive). Besides, the differentiation response in assay [23] was 4.09% (inactive).

As for `COc1ccc(N2C(=O)/C(=C/c3ccco3)C(=O)NC2=S)cc1`, the GFP response vs DMSO in assay [1] is 97.4% (inactive); in assay [1] (setting [24]), 102%; in assay [1] (setting [25]), 91.4%; in assay [3] it was 100% (inactive). The results for the GFP response relative to DMSO in assay [2], in assay [2] (setting [26]) and in assay [2] (setting [27]) were 91.4% (inactive), 94.1% and 94.2%, respectively. Further, the GFP response, % of DMSO is 100% (inactive) in assay [4], 91.3% (inactive) in [5], 103% in assay [5] (setting [24]) and 83.7% in assay [5] (setting [25]).

The values are drawn from PubChem BioAssay.
